Results filed as inconclusive are left out. Where a call stands in place of a potency, no number is given. Calls of active or inactive are those of the source. Unless noted, the call rests on the fitted dose curve.
Legend:
[1] = qHTS for Inhibitors of the Functional Ribonucleoprotein Complex (vRNP) of Lassa (LASV) Arenavirus: LASV Primary Screen - GLuc reporter signal (AID 1347082; calls by dose curve; tested in HEK293 reporter line; further: nearly all actives have a fitted effect of over 60% in size)
[2] = qHTS for Inhibitors of the Functional Ribonucleoprotein Complex (vRNP) of Lassa (LASV) Arenavirus: Viability assay - alamar blue signal for LASV Primary Screen (AID 1347083; calls by dose curve; tested in HEK293 reporter line; further: nearly all actives have a fitted effect of over 80% in size)
[3] = qHTS for Inhibitors of the Functional Ribonucleoprotein Complex (vRNP) of Lymphocytic Choriomeningitis Arenaviruses (LCMV): Viability assay - alamar blue signal for LCMV Primary Screen (AID 1347085; calls by dose curve; tested in HEK293 reporter line; further: nearly all actives have a fitted effect of over 80% in size)
[4] = target: Nucleoprotein (Lymphocytic choriomeningitis virus (strain Armstrong)) (UniProt P09992); assay: qHTS for Inhibitors of the Functional Ribonucleoprotein Complex (vRNP) of Lymphocytic Choriomeningitis Arenaviruses (LCMV): LCMV Primary Screen - GLuc reporter signal (AID 1347086); further: nearly all actives have a fitted effect of over 70% in size
[5] = test system: Zika virus NS2B-NS3 protease; assay: Primary screen GU AMC qHTS for Zika virus inhibitors (AID 1347154; active means well fitted curve in the direction sought with a large enough effect; an effect the other way counts as inactive or inconclusive; further: nearly all actives have a fitted effect of over 70% in size)
Method in brief: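 Unlinked Zika NS2B hydrophilic domain–NS3 protease complex at 25 nM in 10 mM Tris-HCl pH 8.0, 0.01% Tween 20, with an AMC peptide substrate. Fluorescence change (340/450 nm) over 15 min at room temperature, normalized to controls, fitted to 4-parameter Hill.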

[6] = Primary qHTS for small molecule stabilizers of the endoplasmic reticulum resident proteome: Secreted ER Calcium Modulated Protein (SERCaMP) assay (AID 1508630; active means well fitted curve in the direction sought with a large enough effect; an effect the other way counts as inactive or inconclusive)
Method in brief: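 The SH-SY5Y reporter protocol was run at 3 concentrations up to 38.3 uM (primary) or 11 concentrations (follow-up): 16 h compound, 100 nM thapsigargin for 4 h, then extracellular luciferase luminescence.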

[7] = Primary qHTS for inhibitors of SARS-S pseudo-typed particle cell entry (AID 1479145); further: nearly all actives have a fitted effect of over 45% in size
[8] = Primary qHTS for Huh7 cytotoxicity: counterscreen for inhibitors of MERS-S pseudotyped particle cell entry (AID 1479147); settings: outcome: dose series up to 57.1 µM unless noted
[9] = Primary qHTS for inhibitors of MERS-S pseudo-typed particle cell entry (AID 1479149); further: nearly all actives have a fitted effect of over 60% in size
[10] = Primary qHTS for Vero E6 cytotoxicity: counterscreen for inhibitors of SARS-S pseudo-typed particle cell entry (AID 1479150); settings: outcome: dose series up to 57.1 µM unless noted
[11] = Cytotoxicity counterscreen for inhibitors of SARS-CoV-2 cell entry (AID 1645845); further: nearly all actives have a fitted effect of over 50% in size
Method in brief: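 Counterscreen run in the same HEK293-ACE2 line as the pseudotyped-particle entry assay, without particles. Viability after 48 h at 37 C was read as ATP luminescence, scaled between cell-containing and cell-free wells.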

[12] = Primary qHTS to identify inhibitors of SARS-CoV-2 cell entry (AID 1645846); settings: activity change, negative = inhibition: at 57.1 µM (top of the series) unless noted; further: nearly all actives have a fitted effect of over 45% in size
Method in brief: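 HEK293-ACE2 (Expi293F, stable hACE2), 1500 cells/well, o/n 37C; cpd 23 nL pin, 1 h; MLV-PP w/ SARS-CoV-2-S (Wuhan-Hu-1, Δ19 C-term); 48 h 37C; Bright-Glo luminescence; normalized vs S-PP and bald PP.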

Chain of Nucleoprotein (Lymphocytic choriomeningitis virus (strain Armstrong)) (P09992 whole entry, looked up): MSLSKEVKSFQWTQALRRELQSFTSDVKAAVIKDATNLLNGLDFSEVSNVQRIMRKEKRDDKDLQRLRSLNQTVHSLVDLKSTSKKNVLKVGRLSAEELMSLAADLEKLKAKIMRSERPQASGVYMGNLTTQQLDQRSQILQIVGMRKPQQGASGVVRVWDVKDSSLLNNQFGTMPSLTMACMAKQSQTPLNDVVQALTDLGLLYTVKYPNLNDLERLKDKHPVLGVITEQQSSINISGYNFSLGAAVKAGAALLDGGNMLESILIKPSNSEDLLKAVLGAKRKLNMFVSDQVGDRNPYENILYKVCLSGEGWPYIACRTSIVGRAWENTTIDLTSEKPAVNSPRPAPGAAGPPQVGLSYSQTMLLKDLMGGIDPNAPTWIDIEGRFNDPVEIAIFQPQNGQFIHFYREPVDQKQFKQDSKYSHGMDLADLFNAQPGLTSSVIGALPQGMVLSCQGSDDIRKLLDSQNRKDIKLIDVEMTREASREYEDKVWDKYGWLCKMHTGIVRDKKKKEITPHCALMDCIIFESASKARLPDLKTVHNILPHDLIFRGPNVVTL

| Compound | Potency [1] | Potency [2] | Potency [3] | Potency [4] | Potency [5] | Potency [6] | Potency [7] | outcome [8] | Potency [9] | outcome [10] | Potency [11] | activity change, negative = inhibition [12] | activity change, negative = inhibition [7] | outcome [9] | outcome [11] |
| --- | --- | --- | --- | --- | --- | --- | --- | --- | --- | --- | --- | --- | --- | --- | --- |
| COc1ccc(CCN)cc1 | inactive | inactive | inactive | inactive | inactive | inactive | – | – | – | – | – | – | – | – | – |
| O=C(Nc1c(Cl)cncc1Cl)c1ccc(OC(F)F)c(OCC2CC2)c1 | inactive | inactive | inactive | inactive | – | – | inactive | inactive | inactive | inactive | inactive | -7.18% | – | – | – |
| C[N+]1([O-])CCC[C@@H]1c1cccnc1 (some centres not stated) | inactive | inactive | inactive | inactive | inactive | inactive | – | – | – | – | – | – | – | – | – |
| C[C@]12CCC(=O)C[C@@H]1CC[C@@H]1[C@@H]2CC[C@]2(C)C=CC[C@@H]12 | inactive | inactive | inactive | inactive | – | – | inactive | inactive | inactive | inactive | inactive | -21.9% | – | – | – |
| CNCC/C=C/c1cccnc1 | inactive | inactive | inactive | inactive | inactive | inactive | – | – | – | – | – | – | – | – | – |
| C[C@@H](O)[C@H]1C(=O)N2C(C(=O)OCOC(=O)C(C)(C)C)=C(SC3CN(C4=NCCS4)C3)[C@H](C)[C@H]12 | inactive | inactive | inactive | inactive | – | – | inactive | inactive | inactive | inactive | inactive | – | – | – | – |
| NC[C@H]1O[C@H](O[C@H]2[C@@H](O)[C@@H](O[C@H]3O[C@H](CO)[C@@H](O)[C@H](N)[C@@H]3O)[C@H](N)C[C@@H]2N)[C@H](N)C[C@H]1O | inactive | inactive | inactive | inactive | – | – | – | inactive [at 11.4 µM] | – | inactive [at 11.4 µM] | – | -15.5% [at 11.3 µM] | -1.32% [at 11.4 µM] (inactive) | inactive [at 11.4 µM] | inactive [at 11.3 µM] |

— PubChem BioAssay (NCATS)
